Data from PubChem BioAssay (NCI).
The panel holds about 79,000 compounds, 15% with a hit somewhere; the sample as a whole holds those more often. A number with no mark means an inactive call. The source made the active and inactive calls. Cut-off read from the data, not from the text of the source: active = growth inhibition above about 70%; inactive = the rest.

Key:
[1] = NCI Yeast Anticancer Drug Screen. Data for the rad50 strain (AID 155);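 note: 0% = growth of vehicle-only cultures of the same strain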; details: S. cerevisiae rad50 strain growth inhibition, active compounds read high
Summary of the method: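 Relative growth inhibition (compound vs vehicle) was measured in yeast with a defined repair-gene alteration.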

[2] = NCI Yeast Anticancer Drug Screen. Data for the mec2-1 strain (AID 157); details: S. cerevisiae mec2-1 strain, active compounds read high
Summary of the method: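 Strain: mec2-1 (DNA repair/cell cycle alteration). Compound exposure, then growth measured; inhibition expressed relative to vehicle.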

[3] = NCI Yeast Anticancer Drug Screen. Data for the sgs1 mgt1 strain (AID 161);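 note: 0% = growth of cultures given vehicle only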; details: S. cerevisiae sgs1 mgt1 strain, active compounds read high
Summary of the method: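 Test agents were incubated with a DNA-repair-mutant yeast strain. Growth was then read and compared against vehicle-treated controls.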

[4] = NCI Yeast Anticancer Drug Screen. Data for the cln2 rad14 strain (AID 165);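 note: 0% = growth equal to vehicle treated cultures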; details: S. cerevisiae cln2 rad14 strain, active compounds read high
Summary of the method: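 Compounds are applied to the cln2 rad14 yeast strain, and growth is then compared with that of vehicle-treated cultures to give inhibition.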

[5] = NCI Yeast Anticancer Drug Screen. Data for the bub3 strain (AID 167); details: S. cerevisiae bub3 mutant strain, active compounds read high
Summary of the method: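 Screening used yeast with an engineered genetic alteration affecting cell cycle control. Compound-exposed cultures were compared with vehicle cultures, and reduced growth was taken as inhibition.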

[6] = NCI Yeast Anticancer Drug Screen. Data for the mlh1 rad18 strain (AID 175); details: S. cerevisiae mlh1 rad18 strain growth inhibition, active compounds read high
Summary of the method: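 Read-out is yeast growth inhibition, calculated against vehicle-only controls. The compound was applied to a strain engineered with DNA damage repair alterations.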

[7] = at 5.0 µM (retest, dose inferred, filed as 0.5)
[8] = at 50.0 µM (retest, dose inferred, filed as 5.0)

| Compound | growth inhibition [1, 7] | growth inhibition [1, 8] | growth inhibition ([1]; at 50.0 µM) | growth inhibition [2, 7] | growth inhibition [2, 8] | growth inhibition ([2]; at 50.0 µM) | growth inhibition [3, 7] | growth inhibition [3, 8] | growth inhibition ([3]; at 50.0 µM) | growth inhibition [4, 7] | growth inhibition [4, 8] | growth inhibition ([4]; at 50.0 µM) | growth inhibition [5, 7] | growth inhibition [5, 8] | growth inhibition ([5]; at 50.0 µM) | growth inhibition [6, 7] | growth inhibition [6, 8] | growth inhibition ([6]; at 50.0 µM) |
| --- | --- | --- | --- | --- | --- | --- | --- | --- | --- | --- | --- | --- | --- | --- | --- | --- | --- | --- |
| Cc1cc(NC(=S)SCc2ccc(Cl)cc2)c([N+](=O)[O-])cc1C | 65% | 95% (active) | 96% (active) | 45% | 97% (active) | 98.2% (active) | 90% (active) | 96% (active) | 97.3% (active) | 42% | 92% (active) | 94.3% (active) | 53% | 97% (active) | 96.2% (active) | 98% (active) | 96% (active) | 97.2% (active) |
| O=C1C(Sc2ccc3ccccc3c2)=C(Sc2ccc3ccccc3c2)C(=O)c2ccccc21 | 34% | 90% (active) | 94.2% (active) | 21% | 94% (active) | 99% (active) | 36% | 93% (active) | 98.9% (active) | 7% | 89% (active) | 98.3% (active) | 71% (active) | 90% (active) | 98.9% (active) | 16% | 89% (active) | 96.8% (active) |
| Oc1cc2ccccc2c2c1ccc1ccccc12 | -142% | 90% (active) | 84.5% (active) | -35% | 97% (active) | 77.8% (active) | -52% | 95% (active) | 86.7% (active) | -55% | 95% (active) | 67.8% | -55% | 94% (active) | 84% (active) | -94% | 92% (active) | 77.3% (active) |
| O=c1ccnc(Sc2ccc([N+](=O)[O-])cc2[N+](=O)[O-])[nH]1 | 16% | 94% (active) | 47.2% | 8% | 94% (active) | 54.6% | 2% | 87% (active) | 84% (active) | 1% | 74% (active) | 59.1% | -1% | 92% (active) | 52.5% | 2% | 93% (active) | 49.6% |
| CCCCCCCCCCCCCCCCOc1ccc(S(=O)(=O)N/N=c2/sc3ccc(S(=O)(=O)O)cc3n2C)cc1C(=O)O | 6% | 88% (active) | 79.6% (active) | 6% | 63% | 78.7% (active) | 0% | 76% (active) | 76% (active) | 16% | 62% | 40.2% | -3% | 83% (active) | 68.8% | -13% | 88% (active) | 73.4% (active) |
| O=P(OCCCl)(OCCCl)C(Nc1cccc2ccccc12)c1ccccc1 (stereo not given) | 7% | 86% (active) | 91% (active) | -8% | 72% (active) | 91.4% (active) | 5% | 86% (active) | 88.5% (active) | -1% | 86% (active) | 87.5% (active) | 1% | 87% (active) | 86.7% (active) | 4% | 84% (active) | 90.2% (active) |
| O=C(O)Cc1ccc2ccccc2c1-c1ccccc1 | -1% | 93% (active) | 86.7% (active) | -11% | 93% (active) | 91.8% (active) | 2% | -19% | 85% (active) | -3% | 98% (active) | 95% (active) | -11% | 92% (active) | 94.7% (active) | -20% | 94% (active) | 90.2% (active) |
| c1ccc(N=C2SC3=NCCN3C2=Nc2ccccc2)cc1 | 43% | 87% (active) | 50% | 7% | 86% (active) | 74.5% (active) | 17% | 86% (active) | 72% (active) | 31% | 66% | 46.6% | -11% | 97% (active) | 70.2% (active) | 13% | 78% (active) | 61.9% |
| O=[N+]([O-])c1ccc(CN2CCN(c3nccs3)CC2)cc1 | 5% | 22% | 76.8% (active) | -3% | 11% | 51% | 1% | 61% | 77.8% (active) | -1% | 29% | 34.5% | -1% | 38% | 66.6% | 3% | 46% | 66.2% |
| O=C(CSc1nnc(Cc2ccccc2)o1)Nc1ccc(Cl)cc1 | -20% | 87% (active) | 16.1% | -5% | 54% | 15.2% | -1% | 80% (active) | 48.6% | 18% | 79% (active) | 35% | 4% | 91% (active) | 26.2% | -5% | 91% (active) | 28.8% |
| CCCCCCCCCCCC(=O)OC/C=C/COC(=O)c1ccccc1 | 2% | 23% | 36% | -3% | 31% | -5.05% | 1% | 69% | 38.5% | 0% | 20% | 69.3% | -5% | 46% | 44% | -7% | 46% | 5.35% |
| [Cl][Sn]([O][Sn]([Cl])([c]1ccccc1)[CH]1CCCCC1)([c]1ccccc1)[CH]1CCCCC1 (stereo not given) | 6% | 97% (active) | 88% (active) | 7% | 99% (active) | 90.3% (active) | 12% | 99% (active) | 90.8% (active) | -11% | 98% (active) | 90.1% (active) | 2% | 99% (active) | 89.6% (active) | 5% | 97% (active) | 92% (active) |
| CCN(CC)COC(=S)S | 8% | 99% (active) | 97.7% (active) | -3% | 100% (active) | 83.1% (active) | 11% | 99% (active) | 99% (active) | 5% | 97% (active) | 44% | -11% | 99% (active) | 97.3% (active) | 15% | 99% (active) | 98.5% (active) |
| C/C(=N/NC(=S)Nc1ccc(C)cc1)c1ccccn1 | 31% | 99% (active) | 79.2% (active) | 33% | 99% (active) | 84.9% (active) | 32% | 99% (active) | 88.5% (active) | -15% | 99% (active) | 88.3% (active) | -7% | 99% (active) | 90% (active) | 20% | 99% (active) | 87.9% (active) |
| O=C(Nc1ccc(Cl)cc1)Nc1nnc2nc(C(C(=O)/C=C/c3ccccc3)c3nc4nnc(NC(=O)Nc5ccc(Cl)cc5)n4[nH]c3=O)c(=O)[nH]n12 | -8% | 11% | 48.5% | -7% | -3% | 48% | 4% | 2% | 46.6% | -8% | 2% | 28.6% | -11% | 7% | 39.5% | -6% | 8% | 63.2% |
